In PubChem BioAssay (NCI):
The panel holds about 79,000 compounds, 15% with a hit somewhere; the sample as a whole holds those more often. Activity calls are given as the source filed them. Rule as the data show it: active = growth inhibition above about 70%; inactive = the rest.

Tests used:
[1] = NCI Yeast Anticancer Drug Screen. Data for the rad52 strain (AID 147);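 also: 0% = growth of vehicle-treated control cultures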; details: S. cerevisiae rad52 mutant growth inhibition, stronger effect = higher value
In short: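 Screen used a yeast mutant impaired in DNA repair. After compound exposure, growth was measured. Values reflect inhibition compared with vehicle-treated cells.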

[2] = NCI Yeast Anticancer Drug Screen. Data for the wt1 strain (AID 149);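 also: 0% = growth of vehicle-treated wt1 cultures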; details: S. cerevisiae wt1 strain (SPY 50644) growth inhibition, stronger effect = higher value
In short: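 wt1 strain grown with compound or vehicle; inhibition taken from the growth difference.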

[3] = NCI Yeast Anticancer Drug Screen. Data for the rad50EPP+ strain (AID 151);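 also: 0% = growth of vehicle-treated control cultures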; details: S. cerevisiae rad50 mutant strain, stronger effect = higher value
In short: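 Exposing the rad50EPP+ strain to each compound, growth was compared with vehicle-only cultures to give inhibition.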

[4] = NCI Yeast Anticancer Drug Screen. Data for the mgt1 strain (AID 153); details: S. cerevisiae mgt1 mutant growth inhibition, stronger effect = higher value
In short: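 Genetically defined yeast (mgt1) treated with compound; inhibition of growth expressed against vehicle-treated controls.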

[5] = NCI Yeast Anticancer Drug Screen. Data for the rad50 strain (AID 155);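 also: 0% = growth of vehicle-only cultures of the same strain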; details: S. cerevisiae rad50 strain growth inhibition, stronger effect = higher value
In short: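 DNA repair mutant yeast, compound exposure, growth read-out; inhibition is taken relative to vehicle.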

[6] = NCI Yeast Anticancer Drug Screen. Data for the mec2-1 strain (AID 157); details: S. cerevisiae mec2-1 strain, stronger effect = higher value
In short: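 Readout is yeast growth inhibition, normalised to vehicle-treated controls, in the mec2-1 strain exposed to compound.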

[7] = NCI Yeast Anticancer Drug Screen. Data for the rad14 strain (AID 159);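 also: 0% = growth of vehicle-treated control cultures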; details: S. cerevisiae rad14 strain growth inhibition, stronger effect = higher value
In short: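 DNA repair-defective yeast, compound-exposed; % growth inhibition derived by comparison with vehicle-treated controls.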

[8] = NCI Yeast Anticancer Drug Screen. Data for the sgs1 mgt1 strain (AID 161);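 also: 0% = growth of cultures given vehicle only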; details: S. cerevisiae sgs1 mgt1 strain, stronger effect = higher value
In short: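 Percent growth inhibition was derived by comparing compound-exposed mutant yeast with vehicle-exposed cultures. The strain carries alterations in DNA damage repair.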

[9] = NCI Yeast Anticancer Drug Screen. Data for the CLN2oe strain (AID 163);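 also: 0% = growth of vehicle-only control cultures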; details: S. cerevisiae CLN2oe strain, stronger effect = higher value
In short: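 Values reflect how much compound exposure reduced yeast growth, referenced to vehicle-exposed cells. Assay organism is a strain with a defined genetic change affecting cell-cycle control.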

[10] = NCI Yeast Anticancer Drug Screen. Data for the cln2 rad14 strain (AID 165);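 also: 0% = growth equal to vehicle treated cultures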; details: S. cerevisiae cln2 rad14 strain, stronger effect = higher value
In short: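 Relative to vehicle controls, growth inhibition of compound-treated cln2 rad14 yeast was recorded.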

[11] = NCI Yeast Anticancer Drug Screen. Data for the bub3 strain (AID 167); details: S. cerevisiae bub3 mutant strain, stronger effect = higher value
In short: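 In this screen, a yeast mutant lacking normal mitotic checkpoint function is challenged with compound. Relative growth versus vehicle gives the inhibition value.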

[12] = NCI Yeast Anticancer Drug Screen. Data for the wt2 strain (AID 169);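 also: 0% = growth of vehicle-treated yeast cultures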; details: S. cerevisiae wt2 strain growth inhibition, stronger effect = higher value
In short: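 Values express reduction in yeast growth under compound treatment, referenced to vehicle-treated cells.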

[13] = NCI Yeast Anticancer Drug Screen. Data for the mlh1 strain (AID 171);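 also: 0% = growth of vehicle-treated control cultures of the same strain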; details: S. cerevisiae mlh1 strain growth inhibition, stronger effect = higher value
In short: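 Steps: expose the defined-mutant yeast strain to compound; expose a parallel culture to vehicle; measure growth; express compound effect as inhibition relative to the vehicle culture.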

[14] = NCI Yeast Anticancer Drug Screen. Data for the sgs1 strain (AID 173);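 also: 0% = growth of vehicle-only control cultures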; details: S. cerevisiae sgs1 mutant, stronger effect = higher value
In short: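 Treat defined-mutant yeast with compound; measure growth; calculate inhibition relative to vehicle-treated cells.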

[15] = NCI Yeast Anticancer Drug Screen. Data for the mlh1 rad18 strain (AID 175); details: S. cerevisiae mlh1 rad18 strain growth inhibition, stronger effect = higher value
In short: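 Test agents were incubated with a yeast strain of defined genotype (DNA damage repair defect). Inhibition of growth was derived by comparison with vehicle-exposed cultures.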

[16] = NCI Yeast Anticancer Drug Screen. Data for the rad18 strain (AID 177); details: S. cerevisiae rad18 mutant growth inhibition, stronger effect = higher value
In short: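 A genetically defined yeast mutant impaired in DNA damage repair was treated with test compounds, then its growth was measured against cultures receiving vehicle alone.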

[17] = at 5.0 µM (retest, dose inferred, filed as 0.5)
[18] = at 50.0 µM (retest, dose inferred, filed as 5.0)

Measured: growth inhibition

CCCCOC(=O)N[C@H]1CCc2cc(OC)c(OC)c(OC)c2-c2ccc(SC)c(=O)cc21
inactive: [1]; at 1.2 µM -2% | [1]; at 3.7 µM 1% | [1]; at 11.0 µM 6% | [1]; at 33.0 µM 36% | [2]; at 1.2 µM -2% | [2]; at 3.7 µM -3% | [2]; at 11.0 µM -4% | [2]; at 33.0 µM 3% | [2]; at 100.0 µM 55% | [3]; at 1.2 µM 1% | [3]; at 3.7 µM -1% | [3]; at 11.0 µM -4% | [3]; at 33.0 µM -6% | [3]; at 100.0 µM -11% | [4]; at 1.2 µM -5% | [4]; at 3.7 µM -3% | [4]; at 11.0 µM -1% | [4]; at 33.0 µM 49% | [5]; at 1.2 µM 1% | [5]; at 3.7 µM 6% | [5]; [17] -15% | [5]; at 11.0 µM 14% | [5]; at 33.0 µM 51% | [5]; [18] 52% | [6]; at 1.2 µM -6% | [6]; at 3.7 µM -3% | [6]; [17] -19% | [6]; at 11.0 µM -2% | [6]; at 33.0 µM 15% | [6]; [18] 48% | [6]; at 50.0 µM 53% | [7]; at 1.2 µM -1% | [7]; at 3.7 µM 2% | [7]; at 11.0 µM 7% | [7]; at 33.0 µM 49% | [8]; [17] 3% | [8]; [18] -13% | [9]; at 1.2 µM -2% | [9]; at 3.7 µM -5% | [9]; at 11.0 µM -1% | [9]; at 33.0 µM 30% | [10]; [17] -17% | [10]; [18] 60% | [10]; at 50.0 µM 58.3% | [11]; at 1.2 µM -9% | [11]; at 3.7 µM -8% | [11]; [17] 0% | [11]; at 11.0 µM -5% | [11]; at 33.0 µM 2% | [11]; [18] 55% | [12]; at 1.2 µM -2% | [12]; at 3.7 µM -3% | [12]; at 11.0 µM -1% | [12]; at 33.0 µM 29% | [13]; at 1.2 µM -4% | [13]; at 3.7 µM -3% | [13]; at 11.0 µM 2% | [13]; at 33.0 µM 27% | [14]; at 1.2 µM -3% | [14]; at 3.7 µM -5% | [14]; at 11.0 µM 2% | [14]; at 33.0 µM 38% | [15]; [17] -12% | [15]; [18] 47% | [16]; at 1.2 µM -1% | [16]; at 3.7 µM 0% | [16]; at 11.0 µM 7% | [16]; at 33.0 µM 26%
active: [1]; at 100.0 µM 77% | [4]; at 100.0 µM 77% | [5]; at 50.0 µM 82.5% | [5]; at 100.0 µM 81% | [6]; at 100.0 µM 81% | [7]; at 100.0 µM 84% | [8]; at 50.0 µM 82.5% | [9]; at 100.0 µM 79% | [11]; at 50.0 µM 77.8% | [11]; at 100.0 µM 81% | [12]; at 100.0 µM 86% | [13]; at 100.0 µM 90% | [14]; at 100.0 µM 89% | [15]; at 50.0 µM 92.9% | [16]; at 100.0 µM 80%

Cc1ccc(Nc2nc3c(=O)n(C)c(=O)n(C)c3nc2Nc2ccc(C)cc2)cc1
active: [5]; at 50.0 µM 92.5% | [6]; at 50.0 µM 95.3% | [8]; at 50.0 µM 92.8% | [10]; at 50.0 µM 79.3% | [11]; at 50.0 µM 94.5% | [15]; [18] 89% | [15]; at 50.0 µM 95.7%
inactive: [1]; at 1.2 µM -2% | [1]; at 3.7 µM 2% | [1]; at 11.0 µM 2% | [1]; at 33.0 µM 2% | [1]; at 100.0 µM 30% | [2]; at 1.2 µM 0% | [2]; at 3.7 µM -1% | [2]; at 11.0 µM 1% | [2]; at 33.0 µM -3% | [2]; at 100.0 µM 6% | [3]; at 1.2 µM 3% | [3]; at 3.7 µM -2% | [3]; at 11.0 µM -6% | [3]; at 33.0 µM -16% | [3]; at 100.0 µM 41% | [4]; at 1.2 µM -2% | [4]; at 3.7 µM -4% | [4]; at 11.0 µM -4% | [4]; at 33.0 µM 11% | [4]; at 100.0 µM -2% | [5]; at 1.2 µM -2% | [5]; at 3.7 µM 1% | [5]; [17] -13% | [5]; at 11.0 µM 2% | [5]; at 33.0 µM 0% | [5]; [18] 66% | [5]; at 100.0 µM 23% | [6]; at 1.2 µM -2% | [6]; at 3.7 µM 3% | [6]; [17] -9% | [6]; at 11.0 µM -2% | [6]; at 33.0 µM -4% | [6]; [18] 22% | [6]; at 100.0 µM 11% | [7]; at 1.2 µM 0% | [7]; at 3.7 µM -4% | [7]; at 11.0 µM -1% | [7]; at 33.0 µM -5% | [7]; at 100.0 µM 7% | [8]; [17] -2% | [8]; [18] 45% | [9]; at 1.2 µM -2% | [9]; at 3.7 µM 3% | [9]; at 11.0 µM -4% | [9]; at 33.0 µM -5% | [9]; at 100.0 µM -10% | [10]; [17] -14% | [10]; [18] 11% | [11]; at 1.2 µM -3% | [11]; at 3.7 µM -5% | [11]; [17] -9% | [11]; at 11.0 µM 0% | [11]; at 33.0 µM -1% | [11]; [18] 16% | [11]; at 100.0 µM 2% | [12]; at 1.2 µM 0% | [12]; at 3.7 µM -1% | [12]; at 11.0 µM -1% | [12]; at 33.0 µM -2% | [12]; at 100.0 µM 12% | [13]; at 1.2 µM 0% | [13]; at 3.7 µM -2% | [13]; at 11.0 µM 1% | [13]; at 33.0 µM -3% | [13]; at 100.0 µM 3% | [14]; at 1.2 µM -3% | [14]; at 3.7 µM 2% | [14]; at 11.0 µM 1% | [14]; at 33.0 µM 3% | [14]; at 100.0 µM 20% | [15]; [17] -14% | [16]; at 1.2 µM 2% | [16]; at 3.7 µM 0% | [16]; at 11.0 µM 11% | [16]; at 33.0 µM 4% | [16]; at 100.0 µM 46%
